Assay outcomes: PubChem BioAssay, National Center for Advancing Translational Sciences (NCATS)
This is a sample that favours compounds with a hit; in the whole collection about 7.5% have one here.
Vaccinia mCherry: vaccinia inhibition (mCherry reporter); Vaccinia virus mCherry reporter infection, fluorescence; Potency, µM (doses to about 36.5 µM), most hits filed as inhibitors; 0.63% of 310,000 active; calls by dose curve; tested in A549 cells; further: nearly all actives have a fitted effect of over 35% in size
FBPA Giardia inh: Giardia lamblia aldolase inhibition; 0.71% of 290,000 active; A8B2U2; purified Giardia FBPA; Potency, µM (highest dose often 59.6 µM), most hits filed as inhibitors; further: nearly all actives have a fitted effect of over 55% in size
Target sequence (A8B2U2 whole entry, looked up): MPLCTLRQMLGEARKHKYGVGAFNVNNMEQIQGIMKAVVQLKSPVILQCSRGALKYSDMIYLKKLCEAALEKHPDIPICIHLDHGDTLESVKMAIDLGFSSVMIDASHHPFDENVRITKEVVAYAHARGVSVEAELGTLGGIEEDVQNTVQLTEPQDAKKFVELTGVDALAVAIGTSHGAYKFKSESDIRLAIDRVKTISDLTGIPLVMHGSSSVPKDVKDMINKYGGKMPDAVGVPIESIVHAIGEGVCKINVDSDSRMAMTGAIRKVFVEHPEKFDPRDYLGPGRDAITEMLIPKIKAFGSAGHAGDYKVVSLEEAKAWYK
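Giardia FBPA (40 nM reagent) was preincubated 10 min at RT with compound (up to 57.5 uM final), then substrate plus GAPDH/TPI/NAD/arsenate coupling system with diaphorase/resazurin was added; resorufin fluorescence (525/598 nm) was read after 20 min.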
FMDV antiviral: antivirals against foot and mouth disease virus | FMDV antiviral cell-based qHTS | AID 1159524 | Potency, µM (titrated, usually from 57.9 µM), hits mostly inhibitors | 1.2% of 410,000 active; calls by dose curve; tested in HEK293T cells; further: read-out not given here; nearly all actives have a fitted effect of over 45% in size
HCV inh: HCV inhibition; Huh7.5.1 HCVcc-Cre infection, luciferase reporter, 44 h; Potency, µM (titrated, usually from 41.8 µM), usual class: inhibitors; 3.4% of 340,000 active; AID 651820
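Infectious HCVcc-Cre (~0.5 moi) was added to cells just after compound, with cells seeded 4 h earlier at 1,000 per well. Luciferase activity after 44 h culture reported infection; substrate was incubated 15 min at room temperature before reading.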
HCMV inh: inhibitors of human cytomegalovirus. HFF cells, HCMV-luciferase reporter, 72 h; stronger effect = lower value. activity change, negative = inhibition, % at 57.5 µM. AID 1259415. 4.5% of 410,000 active; in the data active means activity change below about -60%; inconclusive means no clear call, values can overlap the other calls; inactive means above about -39%
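After 16 h attachment at 37C, HFF cells received test compound and HCMV-luciferase (1 PFU/cell); reporter luminescence read 72 h later, data normalized against buffer-only and known inhibitor Salinomycin.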
Vaccinia Venus: vaccinia inhibition (Venus reporter); Vaccinia virus Venus reporter expression, fluorescence; Potency, µM (highest dose often 36.5 µM), hits mostly inhibitors; 0.46% of 330,000 active; AID 720580; calls by dose curve; tested in A549 cells; further: nearly all actives have a fitted effect of over 30% in size
Each line names hits and unclear results; the compound was inactive in the other large screens; ! = not active in a repeat. Unless noted, the call rests on the fitted dose curve; in most records, active means well fitted curve in the direction sought with a large enough effect; inconclusive means small, poorly fitted or top-dose-only effect, or another doubt; inactive means no such curve, though single readings can be large; an effect the other way counts as inactive or inconclusive.

CC(OC(=O)CC1Sc2ccccc2NC1=O)C(=O)NC1CCCC1 (centres undefined)	none
Cc1ccc(-n2nc(C)c3c(C(=O)NCCc4ccccc4)cc(C)nc32)cc1	none (no result: FBPA Giardia inh, HCV inh)
O=C(CSc1ccccc1)Nc1ccc(-c2nc3ccccc3[nH]2)cc1	HCV inh inconclusive, Vaccinia Venus inconclusive
Cc1cc2sc3ccc(C#CC4(O)CCCCC4)cc3c(=O)c2cc1C	Vaccinia mCherry inconclusive, FMDV antiviral 0.089µM, HCMV inh -96 (no result: FBPA Giardia inh)
CCOc1ccc(-c2nc(-c3ccccc3)c(-c3ccccc3)[nH]2)cc1OCC	HCMV inh inconclusive (no result: FBPA Giardia inh, HCV inh)
O=C(CSc1n[nH]c(-c2ccccn2)n1)Nc1ccccc1	Vaccinia mCherry 7.9µM, HCV inh inconclusive, HCMV inh -79 (no result: FBPA Giardia inh)
NC(=O)c1cc([N+](=O)[O-])ccc1NCc1ccc(N)cc1	FMDV antiviral 8.9µM (no result: FBPA Giardia inh)
Cc1cc(C)cc(NC(=O)C2CCN(S(=O)(=O)c3c(C)noc3/C=C/c3ccco3)CC2)c1	none (no result: FBPA Giardia inh, HCV inh)
CCS(=O)(=O)Nc1ccc(C2=NN(C(=O)c3ccco3)C(c3ccc(C)cc3)C2)cc1 (centres undefined)	FMDV antiviral inconclusive, HCV inh inconclusive (no result: Vaccinia mCherry, Vaccinia Venus)
O=c1c(CCc2ccccc2)nc2cnc(N3CCOCC3)nc2n1C[C@H]1CCCO1	none (no result: Vaccinia mCherry, HCV inh, HCMV inh, Vaccinia Venus)
COc1ccc2nc(C)cc(Nc3ccc(N4CCOCC4)cc3)c2c1	HCV inh inconclusive, HCMV inh -86 (no result: FMDV antiviral)
CCCC(=O)N1CCN(c2ccc(NC(=O)c3ccco3)cc2)CC1	HCV inh 3.2µM (no result: Vaccinia mCherry, Vaccinia Venus)
Cc1noc(N)c1C(=O)Nc1ccccc1F	Vaccinia Venus 7.9µM
Cc1ccc(NS(=O)(=O)c2ccc(N3CCN(c4ccc(O)cc4)CC3)c([N+](=O)[O-])c2)c(C)c1	FMDV antiviral 28µM, HCV inh inconclusive, HCMV inh -64
O=C(NNC(=O)c1ccc(Br)s1)c1cccc(S(=O)(=O)N2CCCC2)c1	none (no result: Vaccinia mCherry, FBPA Giardia inh, Vaccinia Venus)
CCOCC(=O)NC1CCc2cc(OC(=O)COCC)c(OC)c(OC)c2-c2ccc(SC)c(=O)cc21 (centres undefined)	Vaccinia mCherry inconclusive, HCMV inh inconclusive, Vaccinia Venus inconclusive (no result: FBPA Giardia inh)
Cc1n[nH]c(C)c1S(=O)(=O)N1CCCC(C(=O)NCc2cccs2)C1 (centres undefined)	none
CCN(CC)CC(=O)NN=C(c1ccccc1)c1ccccc1	none (no result: Vaccinia mCherry)
Cn1cc(/C=N/n2cnc3scc(-c4ccc(Cl)cc4)c3c2=O)c2ccccc21	HCV inh 5.6µM, HCMV inh inconclusive, Vaccinia Venus inconclusive
COc1ccc2oc(C(=O)Nc3ccc(N4CCOCC4)cc3)c(C)c2c1	FMDV antiviral inconclusive, HCMV inh inconclusive (no result: FBPA Giardia inh)
COc1ccccc1C(=O)NC(=S)Nc1ccc(N2CCN(C(=O)c3ccco3)CC2)cc1	FMDV antiviral inconclusive, HCV inh 32µM (no result: Vaccinia mCherry, FBPA Giardia inh, Vaccinia Venus)
COc1ccc(S(=O)(=O)NCC(c2ccco2)N2CCc3ccccc3C2)cc1 (centres undefined)	HCMV inh -95 (no result: FBPA Giardia inh)
C=CC[C@H](CC(=O)N(CCO)Cc1ccccc1)C(=O)NC[C@H](OC(=O)[C@@H](CC=C)CC(=O)OC(C)(C)C)c1ccccc1	Vaccinia mCherry inconclusive, HCV inh inconclusive, Vaccinia Venus inconclusive (no result: FBPA Giardia inh)
COc1ccc(C(=O)Nc2ccc3c(c2)N(C2CCCC2)C(=O)c2ccccc2S3)cc1OC	HCMV inh -70 (no result: FBPA Giardia inh, HCV inh)
COc1cc(/C=C2\SC(=O)NC2=O)ccc1Oc1ccc([N+](=O)[O-])cn1	HCMV inh -60
CC(=O)Nc1ccc(N(C(=O)Cc2cccs2)C(C(=O)NC2CCCC2)c2ccncc2)cc1 (centres undefined)	none (no result: FBPA Giardia inh)
CN(Cc1ccc(OC(F)F)cc1)C(=O)c1cccc(S(=O)(=O)N2CCN(c3ccccc3)CC2)c1	FMDV antiviral 20µM, HCV inh 5µM, HCMV inh -63 (no result: Vaccinia mCherry, FBPA Giardia inh, Vaccinia Venus)
COc1cc(/C=C2/SC(N)=NC2=O)ccc1Oc1ccc([N+](=O)[O-])cc1[N+](=O)[O-]	HCMV inh -70
O=C(CSc1nc(-c2ccco2)cc(C(F)(F)F)n1)NC1CCCC1	HCV inh inconclusive, HCMV inh -68
COCCN(C(=O)CCC(=O)Nc1cc(C)on1)C(C(=O)NC1CCCC1)c1ccccc1C (centres undefined)	none
Cc1ccnc(N/C=C(/NC(=O)c2ccccc2)C(=O)NN)n1	HCMV inh -82
CCCCC(=O)Nc1cccc(-c2nc3ccccc3s2)c1	none (no result: FBPA Giardia inh, HCV inh)
CC1(C)CC(N2CCN(c3ccccc3)CC2)=CC(=[N+]2CCCC2)C1	Vaccinia mCherry inconclusive, HCV inh inconclusive, HCMV inh -98, Vaccinia Venus inconclusive (no result: FMDV antiviral)
Cc1ccc(C(=O)Nc2cccc(-c3cn4ccccc4n3)c2)cc1	none
Cc1cc(Cl)ccc1OC(C)C(=O)N1CCCN(C(=O)C(C)Oc2ccc(Cl)cc2C)CC1 (centres undefined)	Vaccinia mCherry inconclusive, FMDV antiviral 28µM, HCV inh inconclusive, HCMV inh inconclusive, Vaccinia Venus inconclusive
Cc1cc2cc(CNC(=S)Nc3ccc(OC(F)(F)F)cc3)ccc2[nH]1	HCMV inh -75
CCOC(=O)c1c(NC(=O)CSc2nccn2C)sc(C(=O)NC)c1C	HCV inh 10µM (no result: FBPA Giardia inh)
COCCN(C(=O)c1ccccc1F)c1nc(-c2ccc(OC)cc2)cs1	HCV inh inconclusive
COc1ccc(/C=C\c2onc(C)c2S(=O)(=O)N2CCC(C(=O)Nc3cccc(OC)c3)CC2)cc1	FMDV antiviral 14µM (no result: FBPA Giardia inh, HCV inh)
COCCNC(=O)C(c1ccccc1F)N(C(=O)C(=O)NC1CCCC1)C1CCCCC1 (centres undefined)	HCV inh inconclusive, HCMV inh -80
CN(CC(=O)Nc1ccccc1Cl)C(=O)c1cccc(S(=O)(=O)N2CCN(c3ccccc3)CC2)c1	FMDV antiviral inconclusive, HCV inh inconclusive, HCMV inh -77, Vaccinia Venus inconclusive (no result: FBPA Giardia inh)
COc1ccc(SN=C2C(C)=CC(=O)C=C2C)cc1	Vaccinia mCherry inconclusive, FMDV antiviral inconclusive
CCOc1cc(CNc2ccc3c(c2)OCCO3)cc(Br)c1OCC	Vaccinia mCherry inconclusive, FMDV antiviral 32µM, HCV inh 2µM, HCMV inh -86, Vaccinia Venus inconclusive
COc1cc2c(c(OC)c1OC)-c1ccc(OC)c(=O)cc1[C@@H](NC(C)=O)CC2	Vaccinia mCherry inconclusive, HCMV inh -89, Vaccinia Venus inconclusive
CCN(CC)C(=O)CSc1nc2ccc(NC(=O)CSc3nnc(COc4ccccc4C)n3C)cc2s1	FMDV antiviral 22µM, HCV inh 10µM, Vaccinia Venus inconclusive
